Results as given in PubChem BioAssay AID504604 (National Center for Advancing Translational Sciences (NCATS), 2011).
Active and inactive are the calls of the source. The call rests on the fitted dose curve; in most records, active means well fitted inhibition curve with a large enough effect; inconclusive means small, poorly fitted or top-dose-only effect; inactive means flat fitted curve, though single readings scatter.

Experiment: Quantitative high throughput screen to test activity of anti-malarial compounds in the Dd2 strain of Plasmodium Falciparum
Settings: P. falciparum Dd2 in RBCs, SYBR Green growth, 72 h
From the text: NIH Molecular Libraries Probe Production Network [MLPCN] NIH Chemical Genomics Center [NCGC] MLPCN Grant: R21 NS059500 Assay Provider: David Fidock and Eric Ekland, Columbia University The goal of this screen is to measure the ability of a set of anti-malarial compounds to inhibit the Dd2 strain of P. falciparum. These compounds have been screened in a delayed death phenotype assay and have been identified as inhibitors of the delated death phenotype, by inhibiting the development of the apicoplast in the malarial parasite Plasmodium falciparum (described below) The biochemical processes that make this organelle essential for erythrocytic stage parasites are not well understood. However, antibiotics, such as azithromycin and tetracycline, which target the apicoplast translational machinery, have a potent antimalarial effect. […] We have developed a cell-based assay that measures parasite growth based on the expression of an integrated copy of a firefly luciferase reporter. To detect small molecules that cause this 'delayed death' phenotype, erythrocytes infected with the luciferase-expressing parasites were incubated with compounds for either one or two generations, corresponding to 48 and 96 hours, respectively. […] Growth inhibition is detected by a decrease in luciferase activity […]

Structure (SMILES) | Potency
COc1ccc(COC[C@H](C)N2C[C@@H](C)[C@H](CN(C)S(=O)(=O)c3ccc(F)cc3)OCCCC[C@H](C)Oc3ccc(NC(=O)Nc4ccccc4)cc3C2=O)cc1 | 0.0142 µM (active)
C[C@@H]1CN([C@@H](C)CO)C(=O)c2cc(NC(=O)Nc3ccccc3)ccc2O[C@@H](C)CCCCO[C@H]1CN(C)C(=O)Oc1ccccc1 | 8.96 µM (active)
